Screening data: PubChem, several laboratories
Most compounds without a hit are left out; they make up all but 1.2% or so of the library.
Furin inhibitor: human furin inhibitors, primary screen, biochemical, fluorescence intensity | purified furin, fluorogenic substrate cleavage | AID 463115, 2010 | P09958 | 220,000 compounds, 0.061% hits | inhibition, % at 20 µM or 30 µM; in the data active means inhibition above about 25%
UBC9 SUMO inh: inhibitors of in vitro SUMOylation cascade, primary screen, biochemical, HTRF, uHTS; 290,000 compounds, 0.36% hits; SUMO-conjugating enzyme UBC9 (Homo sapiens), P63279; HTRF SUMOylation assay, SAE1/SAE2 + UBC9; AID 2006, 2009; inhibition, % at 35 µM; in the data active means inhibition above about 50%, passing the limit was not always enough
FAS TE block: FAS thioesterase domain inhibitors, primary screen, biochemical, fluorescence intensity, uHTS | Fatty acid synthase (Homo sapiens), P49327 | recombinant FAS-TE, OMFH fluorogenic substrate, fluorescence endpoint | inhibition, % at 15 µM | 360,000 compounds, 0.67% hits | AID 602261, 2012;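 active means compounds whose normalised, plate-corrected inhibition of enzyme fluorescence in the single-dose primary screen is 50% or more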
DTT redox prof: compounds producing H2O2 with reducing agent – biochemical, NIH compound library profiling, artefact control for MLSCN library redox annotation, primary screen | DTT-dependent redox cycling H2O2, phenol red/HRP absorbance; 100% = 100 µM peroxide control, 0% = buffer | activation, % at 10 µM | 200,000 compounds, 0.03% hits | AID 878, 2007;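 active means activation of at least 50% relative to the plate's high and low controls in the primary single-dose screen; inactive means activation below 50%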;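 further: compound incubated with DTT at 0.8 mM final as the reducing agent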
PKD1 inh: inhibitors of human PKD1 kinase, biochemical, fluorescence polarization | PKD1 kinase fluorescence polarization assay | inhibition, % (concentration not given with the values) | 200,000 compounds, 0.056% hits | AID 797, 2007; in the data active means inhibition above about 50%
p97 inhibitor: inhibitors of human p97 ATPase, primary screen, biochemical | inhibition, % at 8 µM | recombinant p97 ATPase, Kinase-Glo ATP luminescence, 3 h | Transitional endoplasmic reticulum ATPase (Homo sapiens), P55072 | 220,000 compounds, 0.42% hits; in the data active means inhibition above about 15%
Target sequence (P55072 whole entry, looked up): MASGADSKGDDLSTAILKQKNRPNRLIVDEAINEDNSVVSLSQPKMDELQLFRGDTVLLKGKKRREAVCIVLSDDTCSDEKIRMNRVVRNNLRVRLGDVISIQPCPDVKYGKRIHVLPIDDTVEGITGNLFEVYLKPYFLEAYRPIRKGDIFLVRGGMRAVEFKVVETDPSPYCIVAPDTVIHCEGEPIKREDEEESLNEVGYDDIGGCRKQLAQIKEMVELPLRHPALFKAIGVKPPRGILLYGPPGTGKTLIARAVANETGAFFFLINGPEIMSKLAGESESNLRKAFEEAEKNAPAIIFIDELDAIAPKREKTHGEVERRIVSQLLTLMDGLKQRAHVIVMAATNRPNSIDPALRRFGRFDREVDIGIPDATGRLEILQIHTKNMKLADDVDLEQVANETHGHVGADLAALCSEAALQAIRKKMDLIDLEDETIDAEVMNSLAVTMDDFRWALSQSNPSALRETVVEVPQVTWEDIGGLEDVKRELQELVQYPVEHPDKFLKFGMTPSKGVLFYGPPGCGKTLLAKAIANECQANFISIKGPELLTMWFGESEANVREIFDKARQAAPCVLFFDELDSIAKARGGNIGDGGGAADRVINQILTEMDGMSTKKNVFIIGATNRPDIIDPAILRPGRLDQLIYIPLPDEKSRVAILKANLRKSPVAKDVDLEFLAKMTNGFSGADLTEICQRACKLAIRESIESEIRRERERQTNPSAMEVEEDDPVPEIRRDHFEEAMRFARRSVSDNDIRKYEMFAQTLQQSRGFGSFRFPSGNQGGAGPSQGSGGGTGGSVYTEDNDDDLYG
p97 inh conf: p97 ATPase inhibitors, retest, confirmation, biochemical | shares compounds with p97 inhibitor | inhibition, % at 8 µM | 760 compounds, 44% hits | recombinant p97 ATPase, Kinase-Glo ATP luminescence;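 active means percent inhibition of p97 ATPase above a set limit, the primary screen's mean plus 3 SD, cut at about 15% in these data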
Each line names hits and unclear results; the compound was inactive in the other large screens (follow-up assays come after a bar, where shown).

O=C(Nc1cccc(NC(=O)c2ccco2)c1)c1ccc2c(c1)OCCO2	p97 inhibitor 17 | p97 inh conf inactive
COCCCNC(=O)c1cc2cc(Br)ccc2oc1=O	none
CC(C)OC(=O)c1cc(C(=O)c2cc(Br)ccc2O)coc1=N	none
OCC(CO)(CO)N=Cc1c(O)ccc2ccccc12	p97 inhibitor 29 | p97 inh conf inactive
CC1(C)OC(=O)C(=CNc2ccccn2)C(=O)O1	p97 inhibitor 15 (no result: DTT redox prof, PKD1 inh) | p97 inh conf inactive
COc1ccc2ccccc2c1/C=N/NC(=O)c1sc(N)c(C#N)c1C	p97 inhibitor 18 | p97 inh conf 39
CCc1cccc(NC(=O)C2CCCN(S(=O)(=O)c3cccnc3)C2)c1 (configuration not stated)	none (no result: Furin inhibitor, DTT redox prof, PKD1 inh, p97 inhibitor)
O=C(O)c1cccc(NN=C2c3ccccc3-c3ccccc32)c1	p97 inhibitor 38 | p97 inh conf 45
C[n+]1cccc2c(Br)ccc([O-])c21	p97 inhibitor 45 (no result: DTT redox prof, PKD1 inh) | p97 inh conf inactive
O=C(NNC(=O)c1cc2cc(Br)ccc2oc1=O)c1ccc(O)cc1O	p97 inhibitor 19 | p97 inh conf 24
O=C1NN(c2ccccc2)C(=O)/C1=C\c1cccc(OC(=O)c2cccs2)c1	none
O=C(CN(C(=O)c1ccc(Cl)cc1Cl)N1C(=O)C2C3C=CC(C3)C2C1=O)c1ccc(F)cc1 (configuration not stated)	none (no result: UBC9 SUMO inh)
Cc1ccc(S(=O)(=O)CCC(=O)c2ccc(O)cc2O)cc1	p97 inhibitor 16 | p97 inh conf 21
Oc1ccc(/C=N/Nc2ccnc3cc(Cl)ccc23)cc1O	p97 inhibitor 33 (no result: DTT redox prof, PKD1 inh) | p97 inh conf 41
Nc1c(C(=O)NCc2ccco2)c2nc3ccccc3nc2n1CCc1ccccc1	UBC9 SUMO inh 99, p97 inhibitor 18 | p97 inh conf inactive
Oc1ccc2ccccc2c1C=NC12CN3CCN(CN(C3)C1)C2	p97 inhibitor 20 | p97 inh conf 21
O=C(CCC(=O)N1CCOc2ccccc21)Nc1ccccc1Cl	none (no result: Furin inhibitor, DTT redox prof, PKD1 inh, p97 inhibitor)
COc1ccc([C@H]2C[C@H](n3cc(COC(=O)c4ccccc4)nn3)[C@@H](O)CN2CC2CCCCC2)cc1	none (no result: Furin inhibitor, UBC9 SUMO inh, DTT redox prof, PKD1 inh, p97 inhibitor)
Cc1ccc(/C=C2/SC(=O)NC2=S)o1	p97 inhibitor 26 | p97 inh conf inactive
CC(=O)c1ccc(OCC(=O)OCC(=O)Nc2sccc2C(N)=O)cc1	none (no result: Furin inhibitor, UBC9 SUMO inh, DTT redox prof, PKD1 inh, p97 inhibitor)
c1ccc(CNc2nc(NCc3ccccc3)c3ccccc3n2)cc1	p97 inhibitor 44 (no result: DTT redox prof, PKD1 inh) | p97 inh conf 41
CCOc1ccc(N2CC(C(=O)NCCc3ccc(F)cc3)CC2=O)cc1 (configuration not stated)	none (no result: Furin inhibitor, DTT redox prof, PKD1 inh, p97 inhibitor)
COc1cccc(Nc2nc(N)nc(CCl)n2)c1	p97 inhibitor 18 (no result: DTT redox prof, PKD1 inh) | p97 inh conf 17
O=C(NCCC(=O)N1CCN(S(=O)(=O)c2ccccc2F)CC1)Nc1ccccc1	none (no result: Furin inhibitor, UBC9 SUMO inh, DTT redox prof, PKD1 inh, p97 inhibitor)
Cc1[nH]n(-c2ccccc2)c(=O)c1/C=C1\C=NN=C1c1ccccc1	p97 inhibitor 18 (no result: DTT redox prof, PKD1 inh) | p97 inh conf 17
CCOc1ccccc1-c1nnc(SCC(=O)NC2(C#N)CCCC2)o1	none (no result: Furin inhibitor, UBC9 SUMO inh, DTT redox prof, PKD1 inh, p97 inhibitor)
O=C(Nc1cccc2cccnc12)c1ccc(Br)cc1Br	none (no result: Furin inhibitor, DTT redox prof, PKD1 inh, p97 inhibitor)
CN(C)/N=C/c1c(O)ccc2ccccc12	none
NC(=O)c1sc2nc(-c3ccco3)ccc2c1N	UBC9 SUMO inh 76, p97 inhibitor 24 | p97 inh conf inactive
COc1cc(C(=O)c2nccc3cc(OC)c(OC)cc23)c([N+](=O)[O-])cc1OC	UBC9 SUMO inh 87, p97 inhibitor 30 | p97 inh conf 25
CN(C)S(=O)(=O)c1cccc(NC(=S)N/N=C/c2ccc(O)c(O)c2O)c1	UBC9 SUMO inh 52, p97 inhibitor 16 (no result: DTT redox prof, PKD1 inh) | p97 inh conf 20
COCC(CN1CCN(C2=NS(=O)(=O)c3ccccc32)CC1)OC(=O)c1ccccc1 (configuration not stated)	none (no result: Furin inhibitor, DTT redox prof, PKD1 inh, p97 inhibitor)
CCOC(=O)c1[nH]c2ccc(Br)cc2c1NC(=O)CCN1CCC(C)CC1	p97 inhibitor 17 | p97 inh conf inactive
C[C@H]1CN([C@@H](C)CO)C(=O)CCCn2nncc2CO[C@@H]1CN(C)Cc1ccccc1C(F)(F)F	none (no result: Furin inhibitor, UBC9 SUMO inh, DTT redox prof, PKD1 inh, p97 inhibitor)
O=C1C=C(Nc2ccccc2C(=O)O)c2ccccc2C1=O	p97 inhibitor 23 (no result: UBC9 SUMO inh, DTT redox prof, PKD1 inh) | p97 inh conf 21
CCC12CN3CCN(CC(C3)/C1=N\NC(=O)c1ccc(C(C)(C)C)cc1)C2	p97 inhibitor 21 | p97 inh conf inactive
CC(=O)OCC(=O)C1=CCC2C3CCC4=CC(=O)C=CC4(C)C3(F)C(OC(C)=O)CC12C (configuration not stated)	p97 inhibitor 15 | p97 inh conf inactive
O=C(Nc1cccc(NC(=O)c2ccco2)c1)c1ccc2c(c1)OCO2	none
Cc1cccc(C2c3[nH]c4ccccc4c3CCN2C(=O)c2ccc(=O)[nH]c2)n1 (configuration not stated)	p97 inhibitor 17 | p97 inh conf inactive
CSC1=NC(=O)/C(=C\c2cccc3ccccc23)S1	p97 inhibitor 15 | p97 inh conf inactive
Fc1ccccc1-c1nc(NCc2ccccc2)c2ccccc2n1	p97 inhibitor 30 (no result: DTT redox prof, PKD1 inh) | p97 inh conf 40
Cn1c(SCC(=O)N2CCCCCC2)nc2c(c1=O)SCC2	none (no result: Furin inhibitor, DTT redox prof, PKD1 inh, p97 inhibitor)
CCOc1cc2c3c(c1)C(C)=CC(C)(C)N3C(=O)C2=O	none
Cc1cccc(C(=O)Nc2c(C(=O)N(C)C)cnn2-c2ccccc2)c1	none (no result: Furin inhibitor, DTT redox prof, PKD1 inh, p97 inhibitor)
N#Cc1c(N(CCO)CCO)nc(N)c2c(N)nc3c(c12)CC(=O)N3CC1CCCO1 (configuration not stated)	UBC9 SUMO inh 101, p97 inhibitor 26 (no result: DTT redox prof, PKD1 inh) | p97 inh conf inactive
O=C(Nc1ccccc1OC(F)F)c1ccccc1	p97 inhibitor 16 | p97 inh conf inactive
CCOc1ccc(CCNC(=O)c2c(C)nn(-c3ccccc3)c2Cl)cc1OCC	none (no result: Furin inhibitor, DTT redox prof, PKD1 inh, p97 inhibitor)
